Test results: PubChem BioAssay (NCI)
Compounds without any hit were thinned out: in the full panel of roughly 83,000, 20% have a hit.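 Interpretation: 100, growth as untreated; towards 0, rising growth inhibition; 0, no net growth; 0 to -100, cell death. Compounds scoring below 10 were considered active.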 Unmarked numbers belong to inactive results. The source made the active and inactive calls.

Key:
Test in all cases: NCI-60 one-dose screen, 48 h (100 = growth as untreated, 0 = no growth, -100 = all killed)
DU-145 prostate = conditions: 10 µM
K-562 leukemia = conditions: 10 µM
MALME-3M melanoma = conditions: 10 µM
MDA-MB-231 breast = conditions: 10 µM
RXF 393 renal = conditions: 10 µM
SF-268 CNS = conditions: 10 µM
SF-295 CNS = conditions: 10 µM
SF-539 CNS = conditions: 10 µM
M14 melanoma = conditions: 10 µM
HCT-15 colon = conditions: 10 µM
HT29 colon = conditions: 10 µM
SNB-75 CNS = conditions: 10 µM
SNB-19 CNS = conditions: 10 µM
PC-3 prostate = conditions: 10 µM
SK-MEL-5 melanoma = conditions: 10 µM
UACC-62 melanoma = conditions: 10 µM unless noted
LOX IMVI melanoma = conditions: 10 µM
SK-MEL-28 melanoma = conditions: 10 µM
UACC-257 melanoma = conditions: 10 µM
U251 CNS = conditions: 10 µM

Row | SMILES | growth (DU-145 prostate) | growth (K-562 leukemia) | growth (MALME-3M melanoma) | growth (MDA-MB-231 breast) | growth (RXF 393 renal) | growth (SF-268 CNS) | growth (SF-295 CNS) | growth (SF-539 CNS) | growth (M14 melanoma) | growth (HCT-15 colon) | growth (HT29 colon) | growth (SNB-75 CNS) | growth (SNB-19 CNS) | growth (PC-3 prostate) | growth (SK-MEL-5 melanoma) | growth (UACC-62 melanoma) | growth (LOX IMVI melanoma) | growth (SK-MEL-28 melanoma) | growth (UACC-257 melanoma) | growth (U251 CNS)
1 | O=C(NCCNC(=O)c1ccc(Cl)cc1Cl)c1ccc(Cl)cc1Cl | 114% | 107% | 112% | 91.8% | 95% | 99.1% | 82.7% | 96.5% | 105% | 106% | 118% | 102% | 110% | 84.5% | 98.5% | 91.1% | 94.9% | 104% | – | –
2 | Cc1c(O)cnc2nn(-c3ccccc3)c(=N)n12 | 110% | 101% | 124% | 103% | 111% | 113% | 99.1% | 99.6% | 114% | 100% | 96.3% | 76.4% | 98.5% | 119% | 101% | 106% | 102% | 112% | – | –
3 | CC(C)(C)n1nc(C2CC2)c(Br)c1NC(=O)c1ccccc1F | 121% | 91.6% | 107% | 100% | 114% | 112% | 94.9% | 100% | 102% | 93.4% | 103% | 78.4% | 107% | 91.5% | 99.7% | 90.7% | 99.1% | 100% | – | –
4 | COc1cc(CCN=Cc2ccccc2O)c([N+](=O)[O-])cc1OC | 113% | 94.9% | 89.5% | 112% | 111% | 100% | 87.4% | 106% | 95.6% | 92.3% | 101% | 96.6% | 99.3% | 98.9% | 101% | 109% | 99.4% | 113% | – | –
5 | CCOC(=O)C1=C(Nc2ccc(Br)cc2)C(=O)N(CC)C1 | 107% | 106% | 101% | 81.8% | 92.9% | 96.8% | 87% | 84.9% | 110% | 91.4% | 103% | 94.7% | 84% | 101% | 97.7% | 84.2% | 94.3% | 101% | – | –
6 | COc1cc(/C=C/C(=O)c2ccccc2)cc(OC)c1OC | 62.5% | 11.4% | 76.8% | 79.1% | 73.2% | 57.9% | -24.7% (active) | 80.8% | 74.6% | 31.4% | 19.1% | 71.2% | 83.8% | 58% | 76.1% | 54.9% | 2.98% (active) | 82.3% | – | –
7 | CC1NC(=O)NC1CCCCCC(=O)O (stereo not drawn) | 108% | 125% | 106% | 91.4% | 105% | 96.5% | – | 105% | 95% | 98.4% | 102% | 94% | 99.8% | 86.4% | 102% | 96.7% | 93.3% | 115% | 86.6% | 94.5%
8 | S=C1NCc2cncnc2N1 | 112% | 93% | 112% | 132% | 105% | 107% | 94.2% | 92.7% | 103% | 95.4% | 104% | 86.6% | 109% | 96.1% | 103% | 108% | 104% | 107% | – | –
9 | O=C(Nc1ccccc1)OCCc1ccccc1 | 108% | 114% | 107% | 119% | 93.3% | 111% | 80.9% | 99% | 110% | 96.9% | 95% | 80.3% | 101% | 91% | 99.3% | 104% | 107% | 100% | – | –
